Reference: PubChem BioAssay AID1159580 (chemical genetic matrix, 2015)
Values joined by “and” are separate entries in the source; they are usually repeats but may differ in a detail not shown here. Equal entries are not always repeated. Out of some 5,500 compounds screened, about 2,000 (36%) were called active. Another 18% or so got no clear call; they are omitted. Rule as the data show it: active = normalized growth mostly below about 0.91 (no sharp cut-off); inconclusive = no clear call, values can overlap the other calls; inactive = mostly above about 0.92. This is one part of the list.

Experiment: chemical genetic growth profiling, strain panel (AID 1159580);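 also: tested at 20 µM; growth read once vehicle control cultures reached saturation at 30 °C; 1 = growth at the plate median or of vehicle wells; lower values mean less growth of the strain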
Settings: S. cerevisiae deletion strains, growth OD

Measured: normalized growth

CCCCC1C(=O)N(c2ccccc2)N(c2ccc(O)cc2)C1=O (stereo not given)
inactive: locus YAL021C, strain ccr4, active compounds read low 1.02 | locus YAL026C, strain drs2, active compounds read low 0.998 | locus YAL030W, strain snc1, active compounds read low 1 | locus YBL061C, strain skt5, active compounds read low 0.999 | locus YBR009C, strain hhf1, active compounds read low 0.998 | locus YBR021W, strain FUR4, active compounds read low 0.995 | locus YBR023C, strain chs3, active compounds read low 1 | locus YBR171W, strain sec66, active compounds read low 1.01 | locus YBR229C, strain ROT2, active compounds read low 0.953 | locus YBR231C, strain swc5, active compounds read low 1 | locus YBR279W, strain paf1, active compounds read low 0.993 | locus YCL011C, strain gbp2, active compounds read low 1.01 | locus YCL016C, strain dcc1, active compounds read low 1.01 | locus YCL029C, strain bik1, active compounds read low 0.969 | locus YCL061C, strain MRC1, active compounds read low 1.01 | locus YCL069W, strain vba3, active compounds read low 1 | locus YCR088W, strain abp1, active compounds read low 1.01 | locus YDL005C, strain med2, active compounds read low 0.995 | locus YDL035C, strain GPR1, active compounds read low 0.972 | locus YDL040C, strain nat1, active compounds read low 0.997 | locus YDL074C, strain BRE1, active compounds read low 0.947 | locus YDL101C, strain DUN1, active compounds read low 0.98 | locus YDL134C, strain PPH21, active compounds read low 0.999 | locus YDL185W, strain tfp1, active compounds read low 0.974 | locus YDL192W, strain arf1, active compounds read low 0.984 | locus YDR001C, strain nth1, active compounds read low 0.995 | locus YDR069C, strain doa4, active compounds read low 0.988 | locus YDR101C, strain arx1, active compounds read low 1.01 | locus YDR137W, strain rgp1, active compounds read low 0.98 | locus YDR150W, strain NUM1, active compounds read low 0.979 | locus YDR159W, strain sac3, active compounds read low 1 | locus YDR162C, strain NBP2, active compounds read low 0.99 | locus YDR195W, strain ref2 0.987 | locus YDR297W, strain sur2, active compounds read low 1.01 | locus YDR318W, strain mcm21, active compounds read low 0.994 | locus YDR334W, strain swr1, active compounds read low 1.01 | locus YDR335W, strain msn5, active compounds read low 1.01 | locus YDR388W, active compounds read low 0.998 | locus YDR392W, strain spt3, active compounds read low 1.01 | locus YDR502C, strain sam2, active compounds read low 0.99 | locus YEL003W, strain gim4, active compounds read low 0.998 | locus YEL037C, strain rad23, active compounds read low 1 | locus YEL061C, strain CIN8 (second series), active compounds read low 1 | locus YEL061C, strain CIN8, active compounds read low 0.987 | locus YER015W, strain faa2, active compounds read low 0.996 | locus YER016W, strain bim1, active compounds read low 0.998 | locus YER110C, active compounds read low 0.965 | locus YER111C, strain swi4, active compounds read low 1 | locus YER155C, strain BEM2 (second series), active compounds read low 1.04 | locus YER155C, strain BEM2, active compounds read low 0.997 | locus YER167W, strain BCK2, active compounds read low 0.987 | locus YFR010W, strain ubp6, active compounds read low 1.01 | locus YGL078C, strain dbp3, active compounds read low 0.995 | locus YGL086W, strain mad1, active compounds read low 0.963 | locus YGL167C, strain pmr1, active compounds read low 1 | locus YGL173C, strain kem1, active compounds read low 0.983 | locus YGL227W, strain vid30, active compounds read low 1.01 | locus YGL240W, strain doc1, active compounds read low 1 | locus YGL248W, strain PDE1, active compounds read low 0.97 | locus YGL253W, strain hxk2, active compounds read low 1.01 | locus YGR135W, strain pre9, active compounds read low 0.988 | locus YGR229C, strain SMI1, active compounds read low 0.992 | locus YGR252W, strain gcn5, active compounds read low 0.893 | locus YHR013C, strain ard1, active compounds read low 1 | locus YHR027C, strain rpn1, active compounds read low 0.999 | locus YHR030C, strain SLT2, active compounds read low 0.999 and 0.974 | locus YHR079C, strain IRE1 (second series), active compounds read low 0.997 | locus YHR079C, strain IRE1, active compounds read low 0.973 | locus YHR094C, strain hxt1, active compounds read low 0.993 | locus YHR129C, strain ARP1, active compounds read low 0.982 | locus YHR142W, strain chs7, active compounds read low 1.01 | locus YHR200W, strain rpn10, active compounds read low 0.988 | locus YIL066C, strain RNR3, active compounds read low 0.976 | locus YIL073C, strain SPO22, active compounds read low 1.01 | locus YIL125W, strain kgd1, active compounds read low 0.985 | locus YIR030C, strain dcg1, active compounds read low 0.983 | locus YJL092W, strain hpr5, active compounds read low 1.01 | locus YJL095W, strain BCK1 (second series), active compounds read low 1.01 | locus YJL095W, strain BCK1, active compounds read low 1 and 0.992 | locus YJL115W, strain asf1, active compounds read low 1.01 | locus YJL129C, strain trk1, active compounds read low 0.997 | locus YJL134W, strain LCB3, active compounds read low 0.988 | locus YJL154C, strain vps35, active compounds read low 1 | locus YJL164C, strain tpk1, active compounds read low 0.994 | locus YJL166W, strain qcr8, active compounds read low 1.01 | locus YJL168C, strain set2, active compounds read low 0.994 | locus YJL187C, strain SWE1 (second series), active compounds read low 0.98 | locus YJL187C, strain SWE1, active compounds read low 1 | locus YJR043C, strain POL32, active compounds read low 0.999 | locus YJR066W, strain TOR1, active compounds read low 0.93
